# Source: PubChem BioAssay AID778 (Sanford-Burnham Center for Chemical Genomics, 2007)
# Out of some 96,000 compounds screened, about 20,000 (21%) were called active. These entries were drawn from the full list. Values without a mark were called inactive.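 How the source made its calls: active means CYP2C19 inhibition above a set limit at 5 µM in the primary screen (cut at about 50% in these data); inactive means the rest.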
# Biological target: Cytochrome P450 2C19 (Homo sapiens) (UniProt P33261)
# Assay: blockers of cytochrome P450 2C19 activity – biochemical, luminescence, ADME assay, primary screen (AID 778);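 further: plate controls were negative control wells for no effect and 2.5 mM tranylcypromine positive control for full effect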
# Conditions: CYP2C19 Supersomes, luciferin-H EGE luminescence, 30 min; at 5 µM; stronger effect = higher value
# Chain of Cytochrome P450 2C19 (Homo sapiens) (P33261 whole entry, looked up): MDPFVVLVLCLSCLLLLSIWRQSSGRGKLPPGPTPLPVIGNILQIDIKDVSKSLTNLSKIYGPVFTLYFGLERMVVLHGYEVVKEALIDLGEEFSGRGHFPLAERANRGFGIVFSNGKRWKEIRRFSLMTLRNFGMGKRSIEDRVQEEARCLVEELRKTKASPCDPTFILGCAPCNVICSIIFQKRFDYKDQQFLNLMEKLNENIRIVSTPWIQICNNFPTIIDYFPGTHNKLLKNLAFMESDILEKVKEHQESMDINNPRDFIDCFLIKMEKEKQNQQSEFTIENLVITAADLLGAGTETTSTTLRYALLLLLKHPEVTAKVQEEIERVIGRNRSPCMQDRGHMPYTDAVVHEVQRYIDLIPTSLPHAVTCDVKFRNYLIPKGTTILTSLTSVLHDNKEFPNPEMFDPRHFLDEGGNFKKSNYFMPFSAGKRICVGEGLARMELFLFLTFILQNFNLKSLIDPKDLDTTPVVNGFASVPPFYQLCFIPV
row,Compound,inhibition
1,COC(=O)c1ccc(NC(=O)CN(c2ccc(C)cc2)S(=O)(=O)c2c(C)n[nH]c2C)cc1,35%
2,CC(C)NC(=O)CSc1ccccc1C(=O)NCc1ccc2c(c1)OCO2,33.8%
3,O=C(CSc1nc2ccccc2o1)N1CCN(c2ccccc2)CC1,55.6% (active)
4,CCOC(=O)C1CCN(c2ncnc3c2oc2ccc(Br)cc23)CC1,43.1%
5,CCC(C)Sc1nnc(-c2c[nH]c3ccccc23)n1CCOC (stereo not drawn),15.6%
6,COc1ccc(CN(C(=O)c2cccs2)c2nccs2)cc1OC,100% (active)
7,Cc1nn(C(C)CC(=O)O)c(C)c1C (stereo not drawn),6.7%
8,CCOc1ccccc1C1C(C(=O)OC)=CN(C)C=C1C(=O)OC,33.6%
9,Cc1nnc(SCC(=O)N(C(C)C)C(C)C)nc1C,22.9%
10,CC1(C)CC(=O)c2sc(N)nc2C1,23.6%
11,O=C1C(C=NCC2CCCO2)=C(O)c2ccccc21 (stereo not drawn),8.1%
12,CCOCCCNS(=O)(=O)Cc1ccccc1,42.5%
13,COCCNC(=O)Cn1cc2c(n1)CCCCC2,-6.8%
14,CN1CCN(c2cc(=O)n(-c3ccc(Cl)cc3)c(=O)[nH]2)CC1,-16.7%
15,O=C(CSC1=Nc2ccccc2C2=NC(CC(=O)NCc3ccco3)C(=O)N12)NCc1ccco1 (stereo not drawn),10.6%
16,Cn1c(CNc2nc(-c3ccccc3)cs2)nnc1SCC(=O)c1ccccc1,86.5% (active)
17,Cn1c(=O)c2[nH]c(NCC3CCCO3)nc2n(-c2ccccc2)c1=O (stereo not drawn),-1%
18,Cc1c(C#N)c(NC(=O)c2ccccc2)n(Cc2ccccc2)c1C,22.6%
19,CCn1c(SCc2ccc(C)cc2)nnc1-c1nn(-c2ccccc2)ccc1=O,-0.8%
20,CC1CC(C)CN(S(=O)(=O)c2cccc(C(=O)N3C(=O)c4cccc(N)c4C3=O)c2)C1 (stereo not drawn),5.9%
21,CC(C)CNS(=O)(=O)c1ccc(OCC(=O)Nc2ccc3c(c2)OCO3)c(Cl)c1,-1%
22,Cc1cc(C)nc(N2C(=O)CC(Cc3ccccc3)C2=O)n1 (stereo not drawn),15.5%
23,O=C(NCCCn1ccnc1)Nc1ccc(Cl)cc1Cl,97.4% (active)
24,c1ccc(CCn2nnnc2CN2CCN(C3CCCC3)CC2)cc1,-12%
25,COCCN(C(=O)c1ccco1)c1nnc(-c2ccc(OC)cc2)s1,24%

row,Compound,inhibition
1,NC(=S)c1ccc(C(N)=S)o1,60.2% (active)
2,Cc1nc(NC(=O)CN(C)S(=O)(=O)c2ccc(Cl)cc2)sc1C,62.6% (active)
3,S=C1SCN(CCN2CCOCC2)CN1Cc1ccccc1,25.3%
4,Cc1cc(C)c2c(-n3cccc3)c(C(=O)NNS(=O)(=O)c3ccc(F)cc3)sc2n1,31%
5,O=S(=O)(N1CCOCC1)N1CCN(c2ccccc2F)CC1,61.1% (active)
6,Cc1ccccc1-c1nnn(CC(=O)c2ccc(S(=O)(=O)N3CCCC3)cc2)n1,14.5%
7,O=C(NCCC1=CCCCC1)C1CCN(Cc2cnn(-c3ccccc3)c2-n2cccc2)CC1,25.4%
8,CC(=O)c1c(C)[nH]c(C(=O)NCc2ccc(C)cc2)c1C,43.8%
9,COc1ccc(-c2nc(CS(=O)CC(=O)N3CCc4ccccc4C3)c(C)o2)cc1 (stereo not drawn),17.7%
10,CN(C)CC(O)COc1ccc(C(C)(C)c2ccc(OCC(O)CN(C)C)cc2)cc1 (stereo not drawn),-7.2%
11,CCOc1ccc(C(=O)Nc2ccncc2)cc1,97.9% (active)
12,CCCCc1cc(=O)oc2cc(C)cc(OCc3nn[nH]n3)c12,11.2%
13,CCn1cc(C(=O)NCc2ccc3c(c2)OCO3)c2cc(OC)c(OC)cc2c1=O,15.2%
14,Cc1ccc(S(=O)(=O)NCCSC(C)(C)C)cc1,11.6%
15,COc1ccc(OC)c(C(=O)CSc2nnc(-c3cccs3)o2)c1,54.9% (active)
16,CCCSc1nc2c(c(=O)[nH]c(=O)n2C)n1CCc1ccccc1,26%
17,c1ccc(CC2CCN(c3nc4ccccc4n4cnnc34)CC2)cc1,-7.7%
18,CCOn1c(SC(C)C)nc2ccccc2c1=O,-0.2%
19,CCOC(=O)N1CCN(C(=O)COc2ccc(Br)cc2)CC1,59.1% (active)
20,O=C(CSCc1ccc([N+](=O)[O-])cc1)Nc1cccc(C(=O)Nc2ccccc2C(=O)O)c1,14.5%
21,Cc1ccc(F)cc1NC(=O)c1ccc2c(c1)OCO2,33.3%
22,CCn1nnc(NC(=O)c2c(OC)cccc2OC)n1,-17.4%
23,Cc1ccc(C(CC(=O)O)Nc2nc(N3CCCCC3)nc(N3CCCCC3)n2)cc1 (stereo not drawn),11.1%
24,O=S(=O)(NCc1cccnc1)c1ccc(Cl)nc1,13.3%
25,O=C(O)CCC(=O)N(Cc1cccs1)Cc1cccs1,-5.7%

row,Compound,inhibition
1,Cc1ccc(S(=O)(=O)N/N=C\c2cc3c(cc2[N+](=O)[O-])OCO3)cc1,-11%
2,CCCNC(=S)NC1CC2CCCC(C1)N2CC(C)C (stereo not drawn),6.3%
3,CC1=C(C)CC(C(=O)NNC(=O)c2ccccc2O)C(C(=O)O)C1 (stereo not drawn),-7.2%
4,COc1ccc(C(C)=O)cc1COC(=O)Cn1cnc2ccccc2c1=O,28.2%
5,COc1ccccc1NC(=O)C1=C(C)Nc2ncnn2C1c1ccc(C)o1 (stereo not drawn),8.6%
6,CC(C)(C)NS(=O)(=O)c1ccc(NC(=O)NC2CCCCC2)cc1,8%
7,Cc1cc(Nc2ccccc2)nc(N)n1,-8.2%
8,CC(C)(C)NC(=O)NC(=O)COC(=O)Cn1c(C(F)(F)F)nc2ccccc21,54.6% (active)
9,COc1c(Br)cc2c(C)c(C(=O)N3CCOCC3)oc2c1Br,33.1%
10,Brc1ccc(OCCn2ccnc2)cc1,91.7% (active)
11,CCS(=O)(=O)c1ccc2oc(SCC(=O)N3c4ccccc4CC3C)nc2c1 (stereo not drawn),-8.1%
12,CCCn1c(C(O)c2ccc(OCC)cc2)nc2ccccc21 (stereo not drawn),90.6% (active)
13,CCOC(=O)C1=C(CN2CCc3ccccc32)NC(=O)NC1c1ccc(Cl)cc1 (stereo not drawn),26.5%
14,CCC1=C(C(=O)OC)C(c2cc(OC)ccc2OC)C(C#N)=C(N)O1 (stereo not drawn),54.8% (active)
15,Cc1cc(OC(=O)c2ccc(Cl)cc2)cc(=O)n1C,-5.3%
16,COc1ccc(SCc2noc(C(=O)NCC3CCCO3)c2C(=O)O)cc1 (stereo not drawn),11.5%
17,Cc1cccc(C(=O)Nc2ccc(C(=O)/C=C/c3cccs3)cc2)c1,-1.9%
18,CC(C)(C)c1nc(NCC2CCCO2)c2nnn(Cc3ccccc3)c2n1 (stereo not drawn),33.4%
19,CC(=O)CSc1nnc(CSc2ncccn2)n1C1CCCCC1,-8.3%
20,O=C(CN1C(=O)COc2ccccc21)Nc1ccc(F)cc1,33.4%
21,CCOC(=O)c1cc(NC(=O)SCC(=O)O)c(C)nc1C,24.3%
22,CCOC(=O)N1CCN(c2c(NCCCN3CCCC(C)C3)c(=O)c2=O)CC1 (stereo not drawn),4.3%
23,CC(C)CNC(=O)c1cc(-c2ccc(Br)cc2)on1,-6.3%
24,O=C1c2ccccc2C(=O)N1c1ccccc1S(=O)C(F)(F)F (stereo not drawn),6.6%
25,Cc1ccc(S(=O)(=O)Nc2nc3ccccc3nc2N2CCc3ccccc3C2)cc1,40.6%

row,Compound,inhibition
1,N/C(=N\OC(=O)CCC1CCCCC1)c1ccccn1,5.1%
2,CN(CC(=O)NC1CCCCC1)S(=O)(=O)c1ccc(Br)s1,11.4%
3,COC(=O)c1c(CCl)noc1C(=O)NC(C)C,10.5%
4,c1ccc(CSc2nnc(-c3ccco3)c(-c3ccco3)n2)cc1,44.4%
5,COc1ccccc1CCNC(=O)c1cnccn1,22.6%
6,CCOc1ccc(Cn2c(SCCCCC#N)nc3c2c(=O)n(C)c(=O)n3C)cc1OCC,20.4%
7,Cc1cccc(N2CCN(S(=O)(=O)c3ccc4[nH]c(=O)c(=O)[nH]c4c3)CC2C)c1 (stereo not drawn),19.7%
8,CCOC(=O)CSc1nc2c(c(=O)n(C)c(=O)n2C)n1Cc1ccccc1F,63.1% (active)
9,CC(C)N(C(=O)Cn1c(SCC(=O)N2CCN(c3ccccc3)CC2)nc2ccccc21)C(C)C,6.9%
10,CC(C)CCNC(=O)C(C)N(C(=O)Cn1nnc(-c2ccc(F)cc2)n1)C1CCCC1 (stereo not drawn),78.7% (active)
11,COC(=O)CCSc1cc([N+](=O)[O-])cc2c1c(C1OCCS1)nn2-c1ccccc1 (stereo not drawn),8.6%
12,CCCC(=O)Nc1c(O)c2ccccc2[nH]c1=O,-8.7%
13,O=C(NC12CC3CC(CC(C3)C1)C2)N1CCCC(CO)C1 (stereo not drawn),6.5%
14,CCOC(=O)c1sc(=S)n2c1[nH]c(=O)c1ccc(C(=O)OC)cc12,-1.3%
15,CN(C)CCNC(=O)C(C(=O)c1ccccc1)n1ccccc1=O (stereo not drawn),-10.3%
16,CC(Oc1ccc(Cl)cc1)c1ccnn1S(C)(=O)=O (stereo not drawn),69.5% (active)
17,Cc1onc(-c2ccccc2Cl)c1C(=O)OCC(=O)c1ccccc1,58.1% (active)
18,COCCCNC(=O)C1CC(=O)N(CCc2ccccc2)C1 (stereo not drawn),-3.4%
19,Cc1nc(NNC(=O)c2ccccc2)cc(-c2ccccc2)n1,-0.2%
20,Cc1ccc(C2=NN(C)c3nc4ccccc4n3C2)cc1,12.8%
21,Cc1nnc(NC(=O)CSc2nccn2-c2cccc(C)c2C)s1,13.4%
22,O=C1COc2ccc(NC(=O)N3CCN(c4ccc(F)cc4)CC3)cc2N1,8%
23,COC(=O)c1[nH]c2ccc(Br)cc2c1NC(=O)Oc1ccccc1,7.3%
